Test results: PubChem BioAssay
Activity calls are given as the source filed them.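 The calls were made as follows, unless noted: active = visually confirmed hit in the image check and inhibition above 20%; inconclusive = visually confirmed hit but inhibition not above 20%; inactive = no visual hit in the image check.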

What was measured:
[1] = inhibitors of TNFa-induced NFkB p65 translocation, primary screen, imaging, HUVEC, MLSMR starter and 10KST1 sets (AID 438;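 active = inhibition above 20% together with a positive visual image hit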;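 also: compound added about 3h40 before a 20 min TNFalpha stimulation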;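 as to inhibition: signal is the nuclear over cytoplasmic p65 intensity ratio per well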); details: HUVEC TNFa-induced p65 nuclear translocation; cell count: measured here: nuclei count (cytotoxicity indicator), at 2.08 µM unless noted; inhibition: at 2 µM, stronger effect = higher value unless noted
[2] = endothelial E-selectin expression blockers – imaging, HUVEC, immunofluorescence, MLSMR starter and 10KST1 sets, primary screen (AID 487); details: HUVEC TNFalpha-induced E-selectin immunofluorescence imaging, at 2 µM; inhibition: stronger effect = higher value; nuclei count: measured here: cell number, toxicity;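 as to inhibition: signal is fraction of cell area covered by stained E-selectin grains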;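 as to nuclei count: 100% = median nuclei count of all wells on the same plate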
[3] = Primary imaging screen for DUSP6 inhibitors that restore phospho-Erk in transfected HeLa cells, chemical complementation (AID 609;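 active = compounds giving at least 50% inhibition in the cell-based MKP-3 phosphatase rescue imaging test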;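 as to inhibition: phospho-Erk level distribution per well compared with pooled transfected vehicle control wells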); details: HeLa MKP-3 transfected, phospho-Erk imaging KS statistic, at 10 µM
[4] = biological target: Dual specificity protein phosphatase 6 (Homo sapiens) (UniProt Q16828); test: as above; details: HeLa MKP-3 transfected, phospho-Erk imaging KS statistic, at 10 µM, stronger effect = higher value
Sequence of Dual specificity protein phosphatase 6 (Homo sapiens) (Q16828 whole entry, looked up): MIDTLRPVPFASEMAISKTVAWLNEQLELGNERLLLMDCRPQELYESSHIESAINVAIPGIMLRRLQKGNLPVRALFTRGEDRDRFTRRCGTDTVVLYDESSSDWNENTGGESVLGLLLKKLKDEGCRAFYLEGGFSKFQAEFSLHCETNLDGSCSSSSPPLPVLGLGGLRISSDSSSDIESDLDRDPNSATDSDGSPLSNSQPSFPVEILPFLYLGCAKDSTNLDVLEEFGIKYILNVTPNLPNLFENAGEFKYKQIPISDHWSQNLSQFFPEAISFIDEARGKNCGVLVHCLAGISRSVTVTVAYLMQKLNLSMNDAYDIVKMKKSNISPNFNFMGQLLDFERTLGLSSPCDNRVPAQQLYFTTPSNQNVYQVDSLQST

[5] = biological target: Voltage-gated potassium channel subunit beta-2 (Rattus norvegicus) (UniProt P62483); test: inhibitors of rat Kvbeta2 reductase activity – biochemical, NADPH fluorescence, primary screen (AID 622;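 active = fluorescence slope higher than the sample average by over 3 SD, cut at about -0.22 in these data, passing the limit was not always enough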;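 also: slope of raw intensity against log time taken from 70 to 1610 s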); details: recombinant KvBeta, 4-cyanobenzaldehyde reduction, at 10 µM, stronger effect = higher value
Sequence of Voltage-gated potassium channel subunit beta-2 (Rattus norvegicus) (P62483 whole entry, looked up): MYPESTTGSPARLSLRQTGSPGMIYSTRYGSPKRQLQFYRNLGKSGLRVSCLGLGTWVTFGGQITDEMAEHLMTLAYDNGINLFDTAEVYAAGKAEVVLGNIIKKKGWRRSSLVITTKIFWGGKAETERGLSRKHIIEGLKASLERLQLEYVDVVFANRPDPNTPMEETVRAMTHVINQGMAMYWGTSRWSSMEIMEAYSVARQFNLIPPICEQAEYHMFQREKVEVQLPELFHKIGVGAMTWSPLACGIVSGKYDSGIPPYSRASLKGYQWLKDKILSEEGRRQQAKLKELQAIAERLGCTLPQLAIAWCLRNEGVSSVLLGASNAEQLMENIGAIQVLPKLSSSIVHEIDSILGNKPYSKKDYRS

[6] = biological target: Voltage-gated potassium channel subunit beta-2 (Rattus norvegicus) (UniProt P62483); test: enhancers of rat Kvbeta2 NADPH turnover – biochemical, NADPH fluorescence, primary screen (AID 623;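 active = NADPH fluorescence slope more negative than the mean of all samples by about 3 SD, 99.7% confidence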;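 also: fluorescence intensity change per second fitted from 20 to 320 s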); details: Recombinant KvBeta, NADPH fluorescence decrease slope, 10 min; at 10 µM; stronger effect = lower value
[7] = biological target: Muscarinic acetylcholine receptor M4 (Homo sapiens) (UniProt P08173); test: M4-linked GIRK flux change, two-sided – cell-based, HEK293 M4/GIRK, thallium flux, BTC-AM, M4 allosteric agonist project, primary screen (AID 625;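 active = fluorescence slope after compound addition differing from the mean of all tested samples at 99.7% confidence, mostly higher but some lower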;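 also: thallium influx through GIRK channels coupled to M4 in HEK293 cells with BTC-AM dye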); details: at 10 µM, actives lie on both sides
Sequence of Muscarinic acetylcholine receptor M4 (Homo sapiens) (P08173 whole entry, looked up): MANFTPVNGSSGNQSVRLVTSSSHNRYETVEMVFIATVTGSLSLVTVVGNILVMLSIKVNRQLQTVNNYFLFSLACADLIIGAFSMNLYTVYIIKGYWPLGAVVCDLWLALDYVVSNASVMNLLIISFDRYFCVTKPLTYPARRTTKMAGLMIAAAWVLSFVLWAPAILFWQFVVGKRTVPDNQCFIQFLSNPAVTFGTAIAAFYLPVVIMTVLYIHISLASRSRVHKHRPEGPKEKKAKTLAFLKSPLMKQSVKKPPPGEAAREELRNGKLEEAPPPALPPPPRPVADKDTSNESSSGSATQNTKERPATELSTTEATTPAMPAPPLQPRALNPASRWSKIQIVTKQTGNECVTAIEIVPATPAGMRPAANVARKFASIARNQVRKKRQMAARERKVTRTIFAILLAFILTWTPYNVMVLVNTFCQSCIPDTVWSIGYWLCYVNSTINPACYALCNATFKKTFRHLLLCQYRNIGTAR

[8] = inhibitors of larval lipid processing in zebrafish, primary screen, whole organism, PED6 fluorescence, gall bladder and intestine (AID 686;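 active = a full or partial loss of lipid-probe fluorescence in the fish gall bladder, intestine or both, judged by eye; inactive = no fluorescence loss, or compound toxic to the fish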;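 also: larvae 5 to 7 days old with five fish per well; signal comes from phospholipase A2 cleavage of quenched PED6 carried via bile; overnight exposure to compound and PED6 before scoring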); details: Zebrafish larvae PED6 lipid processing, fluorescence scoring
[9] = loss of swimming-algae plug formation – whole organism, Chlamydomonas reinhardtii, WT vs cilia-less mutant, absorbance, 96-well, primary screen (AID 463189;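 active = inhibition at or above 50% relative to wild type and mutant plate controls; inactive = inhibition below 50%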;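 also: 0% = wild type cc124 cells in DMSO and 100% = ciliumless bld1 mutant cells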); details: Chlamydomonas reinhardtii gravitaxis, OD600 absorbance, 2 days; at 10 µM; stronger effect = higher value
[10] = measured here: cell density z-score
[11] = measured here: nuclear c-Myc green intensity z-score
[12] = measured here: nuclear pErk red intensity z-score, stronger effect = higher value

Row | Structure (SMILES) | cell count [1] | inhibition [1] | inhibition [2] | nuclei count [2] [%] | z-score [3, 10] | z-score [3, 11] | z-score [3, 12] | inhibition [4] | fluorescence slope [5] | NADPH fluorescence slope [6] | fluorescence slope [7] | outcome [8] | inhibition [9]
1 | COc1ccc(C(=O)CC2C(=O)N(C)C(=O)N(C)C2=O)cc1 | 726 | 14.4% (inactive) | -27.9% (inactive) | 135 | 0.66 | 0.621 | -1.11 | -3.95% (inactive) | -0.453 (inactive) | -4.3e-05 (inactive) | 0.00539 (inactive) | inactive | 0.215% (inactive)
2 | CN1CCc2c(c(N3CCCCC3)nc3n[nH]c(N)c23)C1 | 496 | -17.1% (inactive) | -154% (inactive) | 127 | 1.06 | -1.56 | 0.455 | 21.4% (inactive) | -0.463 (inactive) | -8.3e-05 (inactive) | 0.00409 (inactive) | inactive | -3.54% (inactive)
3 | CN(C)CCOC(=O)c1cn(Cc2ccccc2)c2ccccc12 | 639 | -9.5% (inactive) | -111% (inactive) | 182 | 1.72 | -0.185 | -0.202 | -6.06% (inactive) | -0.507 (inactive) | -6.8e-05 (inactive) | 0.00681 (inactive) | inactive | 37% (inactive)
4 | CCOC(=O)C1=C(C)OC(N)=C(C(=O)OCC)[C@@]12C(=O)N(CC(N)=O)c1ccccc12 | 465 | -6.3% (inactive) | -219% (inactive) | 186 | -0.479 | -0.527 | -0.153 | -0.624% (inactive) | -0.445 (inactive) | -5.7e-05 (inactive) | 0.00512 (inactive) | inactive | 5.83% (inactive)
5 | O=C(c1ccco1)C12CN3CN(CN(C3)C1)C2 | 403 | -7% (inactive) | -98.3% (inactive) | 165 | -0.216 | 0.212 | 0.209 | 17.4% (inactive) | -0.431 (inactive) | -0.000115 (inactive) | 0.00486 (inactive) | inactive | -4.37% (inactive)
6 | NCC1(c2ccc3c(c2)OCCO3)CCCC1 | 634 | 8.6% (inactive) | -19.9% (inactive) | 120 | -0.692 | -0.463 | 0.187 | -13.3% (inactive) | -0.453 (inactive) | -2.2e-05 (inactive) | 0.0056 (inactive) | inactive | -6.44% (inactive)
7 | COC(=O)C(c1ccccc1)N1CCCCCC1 (stereo unspecified) | 730 | 0.3% (inactive) | 20.3% (inactive) | 165 | -0.512 | 1.36 | 1.38 | -11.4% (inactive) | -0.406 (inactive) | -3.5e-05 (inactive) | 0.0047 (inactive) | inactive | -6.36% (inactive)
8 | C=CCOC(=O)C1=C(C)OC(N)=C(C#N)C12C(=O)N(CN1CCOCC1)c1ccccc12 (stereo unspecified) | 388 | 0.7% (inactive) | -73.4% (inactive) | 88.4 | -0.108 | 0.314 | 1.06 | -4.59% (inactive) | -0.515 (inactive) | 2.9e-05 (inactive) | 0.00467 (inactive) | inactive | 39.6% (inactive)
9 | CCn1c(O)c(C(=O)CC2NCCc3ccccc32)c(=O)n(CC)c1=S (stereo unspecified) | 494 | -7.2% (inactive) | -84.9% (inactive) | 120 | -1.06 | -1.07 | 1.31 | 3.97% (inactive) | -0.399 (inactive) | -1.1e-05 (inactive) | 0.00707 (inactive) | inactive | -9.64% (inactive)
10 | COc1ccc2c(c1OC)C(=O)OC2c1c(O)n(C2CCCCC2)c(=O)[nH]c1=O (stereo unspecified) | 572 | -9.7% (inactive) | -2.8% (inactive) | 150 | 0.755 | 0.301 | 0.433 | 15.9% (inactive) | -0.379 (inactive) | -7.1e-05 (inactive) | 0.00555 (inactive) | inactive | 6.27% (inactive)
11 | CC1(c2ccccc2)NCCN2C(=O)CSC21 (stereo unspecified) | 632 | 2.3% (inactive) | 32.4% (inactive) | 147 | 1.05 | -0.953 | -0.166 | 1.12% (inactive) | -0.477 (inactive) | -6.1e-05 (inactive) | 0.00532 (inactive) | inactive | 8.43% (inactive)
12 | CCCC12CN3CN(C1)CC(CCC)(C3)C2O (stereo unspecified) | 527 | 5.6% (inactive) | -164% (inactive) | 146 | 0.514 | 1.99 | -1.5 | 7.42% (inactive) | -0.474 (inactive) | -0.000119 (inactive) | 0.00532 (inactive) | inactive | -2.85% (inactive)
